Compound activity from PubChem BioAssay.
Compounds with a hit are over-represented: about 3% of the library has one in this group of screens.
TexasRed fluor: Texas Red fluorescence interference in TRb-SRC2 counter-screen. TRb/SRC2 Texas Red total fluorescence interference. Potency, µM (series often up to 106 µM), for inactives: top-dose fluorescence change, negative = quenching. 280,000 compounds, 0.29% hits. AID 1479; active means well fitted curve in either direction with a large enough effect; inconclusive means small, poorly fitted or top-dose-only effect
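Flags fluorescent or light-absorbing compounds by total fluorescence, S + 2P, at 555 nm excitation and 632 nm emission. Mixture: 20 nM Texas Red SRC2 peptide, 0.6 uM human TRb LBD, 1 uM T3, 5% DMSO; compound exposure 5 h at ambient temperature.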
TRb SRC2 PPI: TRbeta-SRC2 interaction inhibition; P10828; TRbeta-SRC2 peptide binding, fluorescence polarization; receptor liganded with 1 µM T3; Potency, µM (titrated, usually from 106 µM), inactives show at the top dose activity change, negative = inhibition, usual class: inhibitors; 280,000 compounds, 0.065% hits;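 further: plate controls were bound peptide for no effect and peptide without receptor for full effect; nearly all actives have a fitted effect of over 50% in size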
Target sequence (P10828 whole entry, looked up): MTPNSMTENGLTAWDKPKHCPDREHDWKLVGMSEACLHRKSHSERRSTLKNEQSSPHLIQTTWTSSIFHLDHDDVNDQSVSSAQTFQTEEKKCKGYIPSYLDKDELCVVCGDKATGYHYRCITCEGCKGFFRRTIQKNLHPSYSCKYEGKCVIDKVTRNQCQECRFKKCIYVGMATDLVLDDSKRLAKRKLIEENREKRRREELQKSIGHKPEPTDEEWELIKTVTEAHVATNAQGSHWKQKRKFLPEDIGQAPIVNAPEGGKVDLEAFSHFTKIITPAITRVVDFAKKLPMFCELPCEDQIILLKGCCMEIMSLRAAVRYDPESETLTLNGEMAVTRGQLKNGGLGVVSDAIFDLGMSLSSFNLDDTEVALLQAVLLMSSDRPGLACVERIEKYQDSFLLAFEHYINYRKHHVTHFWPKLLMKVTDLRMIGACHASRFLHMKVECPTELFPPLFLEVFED
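Fluorescence polarization of 20 nM Texas Red SRC2 peptide (20-aa NR interaction domain) bound to 0.6 uM human TRb ligand-binding domain, with 1 uM T3, after 5 hr at ambient temperature; inhibition seen as decreased polarization.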
Tau FP inhib: inhibitors of human tau fibril formation. P10636. K18 P301L tau heparin fibrillization, Alexa594 FP, 6 h. Potency, µM (series often up to 57.7 µM), inactives show at the highest dose activity, negative = inhibition, usual class: inhibitors. 280,000 compounds, 0.39% hits. AID 1468; further: nearly all actives have a fitted effect of over 55% in size
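Human K18 P301L fragment (15 uM unlabeled plus 0.24 uM Alexa 594-labeled) in 100 mM sodium acetate pH 7 with compound, aggregation induced by 20 uM heparin for 6 hr at 37 C. ThT (30 uM) added for 1 hr, then Alexa 594 FP read.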
Tau fluor counter: counter-screen for tau fibril formation inhibitors; tau K18 P301L Alexa594 fluorescence, heparin fibrillization; Potency, µM (series often up to 57.7 µM), for inactives: top-dose activity change, negative = decrease; 280,000 compounds, 0.93% hits; AID 1463; further: nearly all actives have a fitted effect of over 55% in size
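Human tau K18 P301L (15 uM unlabeled, 0.24 uM Alexa 594-labeled) in 100 mM sodium acetate pH 7 with 20 uM heparin, 6 hr at 37 C. ThT 30 uM added, 1 hr ambient; Alexa 594 FP and total fluorescence read at 555/632 nm.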
Tau ThT inhib: tau fibrillization inhibition (ThT binding); P10636; recombinant tau K18 P301L, heparin-induced fibrillization, ThT fluorescence; 270,000 compounds, 2.1% hits; Potency, µM (highest dose often 57.4 µM), for inactives: at the top dose activity, negative = inhibition, most hits filed as inhibitors; further: nearly all actives have a fitted effect of over 55% in size
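Fibril formation assay: tau K18 P301L at 15 uM with trace Alexa 594 label, heparin inducer 20 uM, pH 7 sodium acetate buffer, 37 C for 6 hr; endpoint ThT signal.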
* hit, by the source's call; ? = inconclusive; / = not tested or not shown; [ ] = remark or other dose. Unless noted, the call rests on the fitted dose curve; in most records, active means well fitted curve in the direction sought with a large enough effect; inconclusive means small, poorly fitted or top-dose-only effect, or another doubt; inactive means no such curve, though single readings can be large; an effect the other way counts as inactive or inconclusive. Unless noted, on the % scale 0 is the no-effect control and ±100 the full control effect; potency means the concentration at half of the fitted maximal effect.

SMILES	TexasRed fluor	TRb SRC2 PPI	Tau FP inhib	Tau fluor counter	Tau ThT inhib
COc1ccc(-c2cnnc(N/N=C/c3ccc(O)c(OC)c3)n2)cc1	-18%	16%	4%	?	1.8µM*
COc1cc(NC(=O)c2nc3cc(C)c(C)cc3n(C)c2=O)cc(OC)c1OC	0%	-8%	1%	-4%	?
CCC(=O)N1CCN(c2ccc(Cl)cc2NC(=O)c2ccc(N3CCCC3)c([N+](=O)[O-])c2)CC1	1%	-15%	12%	-10%	?
O=c1oc(-c2ccc(C(F)(F)F)cc2)nn1Cc1cc(Cl)ccc1O	-1%	13%	/	/	/
O=C(N/N=C/c1ccc(-c2ccccc2[N+](=O)[O-])o1)c1cncc(Br)c1	-2%	-6%	?	?	7.9µM*
CCOC(=O)C1=C(Cc2ccc(OC)cc2)C(=O)c2ccccc2C1=O	-4%	-6%	13µM*	?	8.9µM*
COc1ccccc1NC(=O)N1CC=C(c2c[nH]c3ccccc23)CC1	-2%	-11%	4%	?	?
O=C(NN1C(=O)/C(=C/C=C/c2ccccc2)SC1=S)c1ccncc1	0%	-1%	-11%	?	11µM*
Cc1oc(=O)c(NC(=O)c2ccc(Cl)cc2)cc1C(=O)c1ccccc1	/	/	?	-27%	18µM*
O=C(Cn1c(=O)nc(-c2ccccc2)c2ccccc21)Nc1ccc(Cl)cc1F	-16%	-3%	-6%	-4%	1%
CCOC(=O)C1(N(CC)CC)Sc2cc(C)ccc2NC1=O (stereo unspecified)	-3%	3%	-5%	-17%	-5%
Oc1ccc(/C=C/c2nc(-c3ccccc3O)n(-c3ccccc3)n2)cc1	-4%	-10%	?	32µM*[quencher]	?
CC(C)Cc1c(C(=O)O)c(C(F)F)nc(C(F)(F)F)c1C1=NCCS1	-2%[201 µM]	0%[201 µM]	/	/	/
Cc1ccc2c(=O)cc(C(=O)Nc3ccc(S(=O)(=O)N4CCCCC4C)cc3)oc2c1C (stereo unspecified)	4%	-2%	?	?	1%
CCOCCCNC(=O)c1ccc(-n2c(-c3ccccc3)cc3c2CCCCC3)cc1	?	2%	20µM*	?	13%
CN(C)c1ccc(/C=C2\C(=O)Nc3ccccc32)c2ccccc12	-1%	-4%	/	/	/
Cc1cc(C)cc(Nc2nc3ccccc3nc2-n2nc(C)cc2C)c1	-2%	7%	5%	?	-8%
CCC1=C2CC[C@H]3C(=O)N(CC)C(=O)[C@H]3[C@H]2[C@@]2(C)C(=NCCc3c[nH]c4ccccc34)OC(=O)N2C1=O	-6%	5%	-6%	-18%	-11%
CN(C)c1ccc(CNc2ccc3c(c2)ncn3C)cc1	-8%	0%	0%	16µM*[quencher]	?
C=CCc1cccc(CNc2nc3ccccc3n2C(C)C)c1O	-2%	4%	5%	11µM*[quencher]	-15%
CCOC(=O)c1c(N)ssc1=S	-1%	3%	11µM*	-27%	7.9µM*
Cc1ccc2c(c1)C(c1ccccc1)N(C(=O)c1ccc(OC(C)C)cc1)CC(=O)N2 (stereo unspecified)	0%	1%	2%	-10%	-12%
Cc1c(NC(=O)Nc2ccccc2C(F)(F)F)sc2nc3n(c(=O)c12)CCC(C)CC3 (stereo unspecified)	4%	8%	?	13µM*[quencher]	-18%
CC(C)c1ccc(/C=C2\CC/C(=C\C=N\N(C)C)C2=O)cc1	1%	-19%	?	-19%	3.2µM*
Cc1ccc(NC2Sc3ccccc3NC2=O)cc1 (stereo unspecified)	0%	-2%	?	-22%	16µM*
O=S(=O)(Nc1ccc(Br)cc1F)c1ccc2nc(-c3ccccc3)[nH]c2c1	-1%	-5%	14µM*	-14%	?
O=C(Nc1nnc(S(=O)(=O)N2CCCC2)s1)c1ccccc1Br	0.05µM*[quencher]	-13%	1%	-21%	?
O=C(NNC(=S)Nc1ccc(OC(F)F)cc1)c1cc2c(s1)CCCC2	631µM*[quencher]	-13%	8%	?	?
CCn1c(=O)cc(SCC(=O)N2CCN(C3CCCCC3)CC2)c2ccccc21	-1%	-13%	6%	-4%	-10%
